# Experimental data as given in PubChem BioAssay (NCATS).
# Unmarked numbers belong to inactive results. Results filed as inconclusive are left out. Entries that show only a call come without a potency. Calls of active or inactive are those of the source. Unless noted, calls come from the whole dose curve; as a rule, active = well fitted curve in the direction sought with a large enough effect; inconclusive = small, poorly fitted or top-dose-only effect, or another doubt; inactive = no such curve, though single readings can be large; an effect the other way counts as inactive or inconclusive.
# How the values were obtained:
# [1] = system: C33A; test: Primary qHTS to identify gynecologic anti-cancer compounds using libraries of approved drugs and bioactive compounds (AID 1345084); settings: Gynecologic cancer cell panel viability, ATPlite luminescence, 48 h; series mostly up to 57.5 µM; note: nearly all actives have a fitted effect of over 55% in size; note: potency is the fitted concentration of half-maximal effect
# Procedure, shortened: (§1)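 Five-concentration response, 48 h; readout is ATP-driven luciferase luminescence.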
# [2] = system: CAOV3; test: as above; settings: Gynecologic cancer cell panel viability, ATPlite luminescence, 48 h; series mostly up to 57.5 µM
# Procedure, shortened: as §1
# [3] = system: CASKI; test: as above; settings: Gynecologic cancer cell panel viability, ATPlite luminescence, 48 h; series mostly up to 57.5 µM
# Procedure, shortened: as §1
# [4] = system: Es-2; test: as above; settings: Gynecologic cancer cell panel viability, ATPlite luminescence, 48 h; series mostly up to 57.5 µM
# Procedure, shortened: as §1
# [5] = system: HeLa; test: as above; settings: Gynecologic cancer cell panel viability, ATPlite luminescence, 48 h; series mostly up to 57.5 µM
# Procedure, shortened: as §1
# [6] = system: Hek293T; test: as above; settings: Gynecologic cancer cell panel viability, ATPlite luminescence, 48 h, control line for the selectivity index; series mostly up to 57.5 µM
# Procedure, shortened: as §1
# [7] = system: JEG-3; test: as above; settings: Gynecologic cancer cell panel viability, ATPlite luminescence, 48 h; series mostly up to 57.5 µM
# Procedure, shortened: as §1
# [8] = system: OV90; test: as above; settings: Gynecologic cancer cell panel viability, ATPlite luminescence, 48 h; series mostly up to 57.5 µM
# Procedure, shortened: as §1
# [9] = system: SKOV3; test: as above; settings: Gynecologic cancer cell panel viability, ATPlite luminescence, 48 h; series mostly up to 57.5 µM
# Procedure, shortened: as §1
# [10] = system: Tov-21-G; test: as above; settings: Gynecologic cancer cell panel viability, ATPlite luminescence, 48 h; series mostly up to 57.5 µM
# Procedure, shortened: as §1
# [11] = system: Tov112D; test: as above; settings: Gynecologic cancer cell panel viability, ATPlite luminescence, 48 h; series mostly up to 57.5 µM
# Procedure, shortened: as §1
# [12] = Drug repurposing screens with cells derived from glioblastoma tumor samples (AID 1345199); settings: GBM patient neurospheres viability, ATP luminescence, 48 h; note: nearly all actives have a fitted effect of over 40% in size; note: potency is the fitted concentration of half-maximal effect
# Procedure, shortened: (§2)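 Four patient lines of CD133+ GBM neurospheres were screened at several concentrations; hits were retested in those lines plus three slower-growing GBM lines, using 48-hour treatment and ATP-based viability.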
# [13] = system: astro; test: as above; settings: viability, ATP luminescence, 48 h; series mostly up to 45.9 µM
# Procedure, shortened: as §2
# [14] = system: PA-1; test: Primary qHTS to identify gynecologic anti-cancer compounds using libraries of approved drugs and bioactive compounds (AID 1345084); settings: Gynecologic cancer cell panel viability, ATPlite luminescence, 48 h; series mostly up to 57.5 µM; note: nearly all actives have a fitted effect of over 55% in size; note: potency is the fitted concentration of half-maximal effect
# Procedure, shortened: as §1
# [15] = system: UISO; test: qHTS assay to identify novel small-molecules to repurpose for Merkel cell carcinoma treatment (AID 1296009); settings: MCC and control cell lines, CellTiter-Glo viability, 72 h; series mostly up to 46 µM; note: nearly all actives have a fitted effect of over 60% in size
# Procedure, shortened: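 Cells were treated for 72 hr at 37 degree celsius with compounds in 8- or 11-point dose response. Viability was read by CellTiter-Glo luminescence, normalized to no-cell (cytotoxicity) and DMSO controls.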
# [16] = target: Nuclear receptor subfamily 1 group I member 2 (Rattus norvegicus) (UniProt Q9R1A7); test: qHTS assay for small molecule activators of the rat pregnane X receptor (rPXR) signaling pathway (AID 651751; call rule not given here); settings: rPXR reporter cells, luciferase (One-Glo), 24 h
# [17] = qHTS assay for small molecule activators of the human pregnane X receptor (PXR) signaling pathway (AID 720659; call rule not given here)
# [18] = at 45.9 µM (top of the series), tumour line B
# [19] = at 45.9 µM (top of the series), tumour line D
# [20] = at 46 µM (top of the series), tumour line A
# [21] = at 46.1 µM (top of the series), tumour line C
# Chain of Nuclear receptor subfamily 1 group I member 2 (Rattus norvegicus) (Q9R1A7 whole entry, looked up): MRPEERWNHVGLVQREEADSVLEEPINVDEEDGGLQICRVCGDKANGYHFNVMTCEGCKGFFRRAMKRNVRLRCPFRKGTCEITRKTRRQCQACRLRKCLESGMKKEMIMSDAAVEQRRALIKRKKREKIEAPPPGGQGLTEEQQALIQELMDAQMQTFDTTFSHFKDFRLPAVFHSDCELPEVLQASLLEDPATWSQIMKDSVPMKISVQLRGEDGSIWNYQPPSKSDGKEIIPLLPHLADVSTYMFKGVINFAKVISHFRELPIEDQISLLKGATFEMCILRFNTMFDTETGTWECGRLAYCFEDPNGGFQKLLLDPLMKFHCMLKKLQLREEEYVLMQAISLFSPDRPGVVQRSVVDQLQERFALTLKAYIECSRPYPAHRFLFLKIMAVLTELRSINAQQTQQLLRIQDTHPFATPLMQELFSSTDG
compound,measurement,setting,value
C[C@]12C=CC(=O)C=C1CC[C@@H]1[C@@H]2[C@@H](O)C[C@@]2(C)[C@H]1CC[C@]2(O)C(=O)CO,Potency,[1],inactive
same,Potency,[2],inactive
same,Potency,[3],inactive
same,Potency,[4],inactive
same,Potency,[5],inactive
same,Potency,[6],inactive
same,Potency,[7],inactive
same,Potency,[8],inactive
same,Potency,[9],inactive
same,Potency,[10],inactive
same,Potency,[11],inactive
same,"activity, negative = cell killing",[12]; [18],-12.2%
same,"activity, negative = cell killing",[12]; [19],-11.3%
same,"activity, negative = cell killing",[12]; [20],-29.3%
same,"activity, negative = cell killing",[12]; [21],-10.5%
same,Potency,[13],inactive
O=C(OCC(O)CO)c1ccccc1Nc1ccnc2cc(Cl)ccc12 (centres undefined),Potency,[1],inactive
same,Potency,[2],inactive
same,Potency,[3],inactive
same,Potency,[4],inactive
same,Potency,[5],inactive
same,Potency,[6],inactive
same,Potency,[7],inactive
same,Potency,[8],inactive
same,Potency,[14],inactive
same,Potency,[9],inactive
same,Potency,[10],inactive
same,Potency,[11],inactive
same,"activity, negative = cell killing","[12]; at 20 µM (top of the series), tumour line C",1.49%
same,"activity, negative = cell killing","[12]; at 21.2 µM (top of the series), tumour line B",-17%
same,Potency,[13],inactive
COc1cc2c(cc1OC)C(=O)C(CC1CCN(Cc3ccccc3)CC1)C2 (centres undefined),Potency,[15],inactive
same,Potency,[1],inactive
same,Potency,[3],inactive
same,Potency,[4],inactive
same,Potency,[5],inactive
same,Potency,[6],inactive
same,Potency,[7],inactive
same,Potency,[10],inactive
same,Potency,[11],inactive
same,Potency,[13],inactive
CCN(CC)C(=O)/C(C#N)=C/c1cc(O)c(O)c([N+](=O)[O-])c1,Potency,[1],inactive
same,Potency,[2],inactive
same,Potency,[3],inactive
same,Potency,[4],inactive
same,Potency,[5],inactive
same,Potency,[6],inactive
same,Potency,[7],inactive
same,Potency,[9],inactive
same,Potency,[10],inactive
same,"activity, negative = cell killing",[12]; [18],-9.02%
same,"activity, negative = cell killing",[12]; [19],4.73%
same,"activity, negative = cell killing",[12]; [20],-20%
same,"activity, negative = cell killing",[12]; [21],7.42%
O=S1(=O)c2cccc3cccc(c23)N1CCCN1CCN(c2ccc(F)cc2)CC1,Potency,[15],inactive
same,Potency,[1],inactive
same,Potency,[3],inactive
same,Potency,[4],inactive
same,Potency,[5],inactive
same,Potency,[6],inactive
same,Potency,[7],inactive
same,Potency,[8],inactive
same,Potency,[14],inactive
same,Potency,[9],inactive
same,Potency,[10],inactive
same,Potency,[11],inactive
same,"activity, negative = cell killing",[12]; [18],-28.9%
same,Potency,[12]; tumour line A,12.6 µM (active)
O=c1[nH]c(=O)n([C@H]2C[C@H](O)[C@@H](CO)O2)cc1C(F)(F)F,Potency,[2],inactive
same,Potency,[5],inactive
same,Potency,[6],inactive
same,Potency,[7],inactive
same,Potency,[8],inactive
same,Potency,[14],8.91 µM (active)
same,Potency,[9],inactive
same,Potency,[10],inactive
same,Potency,[11],11.2 µM (active)
same,"activity, negative = cell killing",[12]; [19],-28.4%
same,"activity, negative = cell killing",[12]; [21],-13.3%
same,Potency,[13],inactive
O=C1CCC(c2ccc(-n3ccnc3)cc2)=NN1,"activity, negative = cell killing",[12]; [18],-6.09%
same,"activity, negative = cell killing",[12]; [19],-6.36%
same,"activity, negative = cell killing",[12]; [21],-27.3%
same,Potency,[13],inactive
O=C(O)CCCCC(=O)O,Potency,[1],inactive
same,Potency,[3],inactive
same,Potency,[4],inactive
same,Potency,[5],inactive
same,Potency,[6],inactive
same,Potency,[7],inactive
same,Potency,[8],inactive
same,Potency,[14],inactive
same,Potency,[9],inactive
same,Potency,[10],inactive
same,Potency,[11],inactive
same,"activity, negative = cell killing",[12]; [18],11.6%
same,"activity, negative = cell killing",[12]; [19],-7.89%
same,"activity, negative = cell killing",[12]; [20],-0.455%
same,"activity, negative = cell killing",[12]; [21],0.572%
same,max response,[16],-0.0429%
same,outcome,[17],inactive
C#C[C@]1(OC(C)=O)CC[C@H]2[C@@H]3CCC4=C[C@@H](OC(C)=O)CC[C@@H]4[C@H]3CC[C@@]21C,Potency,[1],inactive
same,Potency,[3],inactive
same,Potency,[4],inactive
same,Potency,[6],inactive
same,Potency,[7],inactive
same,Potency,[8],inactive
same,Potency,[14],inactive
same,Potency,[9],inactive
same,Potency,[10],inactive
same,Potency,[11],inactive
same,"activity, negative = cell killing",[12]; [21],-26.2%
same,Potency,[12]; tumour line A,10 µM (active)
same,Potency,[12]; tumour line D,17.8 µM (active)
same,Potency,[13],inactive
COc1cc(C(=S)N2CCOCC2)cc(OC)c1OC,Potency,[1],inactive
same,Potency,[3],inactive
same,Potency,[4],inactive
same,Potency,[5],inactive
same,Potency,[6],inactive
same,Potency,[7],inactive
same,Potency,[8],inactive
same,Potency,[14],inactive
same,Potency,[9],inactive
same,Potency,[10],inactive
same,Potency,[11],inactive
same,"activity, negative = cell killing",[12]; [18],-7.77%
same,"activity, negative = cell killing",[12]; [19],-20%
same,"activity, negative = cell killing",[12]; [20],-25.7%
same,"activity, negative = cell killing",[12]; [21],-20.5%
same,Potency,[13],inactive
CC(=O)O[C@H]1C[C@@H]2CC[C@@H]3[C@H](CC[C@@]4(C)[C@H]3C[C@H]([N+]3(C)CCCCC3)[C@@H]4OC(C)=O)[C@@]2(C)C[C@@H]1[N+]1(C)CCCCC1,"activity, negative = cell killing",[12]; [18],7.88%
same,"activity, negative = cell killing",[12]; [19],-21.6%
same,"activity, negative = cell killing",[12]; [20],-27.9%
same,"activity, negative = cell killing",[12]; [21],-11.1%
same,Potency,[13],inactive
CCCCCCCCCCCCCCCCOP(=O)([O-])OCC[N+](C)(C)C,Potency,[1],inactive
same,Potency,[3],inactive
same,Potency,[4],inactive
same,Potency,[6],inactive
same,Potency,[7],inactive
same,Potency,[8],25.1 µM (active)
same,Potency,[14],inactive
same,Potency,[9],inactive
same,Potency,[10],25.1 µM (active)
same,Potency,[11],inactive
same,"activity, negative = cell killing",[12]; [18],-7.15%
same,"activity, negative = cell killing",[12]; [19],-0.719%
same,"activity, negative = cell killing",[12]; [21],-5.47%
same,Potency,[13],inactive
Nc1cc(Cl)c(NC2=NCCN2)c(Cl)c1,"activity, negative = cell killing",[12]; [18],-8.4%
same,"activity, negative = cell killing",[12]; [19],-1.45%
same,"activity, negative = cell killing",[12]; [20],-27.8%
same,"activity, negative = cell killing",[12]; [21],-9.7%
same,Potency,[13],inactive
COc1cc(NS(C)(=O)=O)ccc1Nc1c2ccccc2nc2ccccc12,Potency,[13],11.2 µM (active)
CNCCC=C1c2ccccc2CCc2ccccc21,"activity, negative = cell killing",[12]; [21],-6.98%
same,Potency,[12]; tumour line A,6.31 µM (active)
same,Potency,[12]; tumour line B,22.4 µM (active)
C1CCc2nnnn2CC1,"activity, negative = cell killing",[12]; [18],-2.41%
same,"activity, negative = cell killing",[12]; [19],-3.11%
same,"activity, negative = cell killing",[12]; [20],-28.5%
same,"activity, negative = cell killing",[12]; [21],-27%
same,Potency,[13],inactive
